Results reported in PubChem BioAssay (NCATS).
Values joined by “and” are separate entries in the source; they are usually repeats but may differ in a detail not shown here. Equal entries are not always repeated. Records with an inconclusive call do not appear. A structure can be active in one record and inactive in another. Active and inactive are the calls of the source. Unless noted, calls follow the shape of the dose curve; as a rule, active = well fitted curve in the direction sought with a large enough effect; inconclusive = small, poorly fitted or top-dose-only effect, or another doubt; inactive = no such curve, though single readings can be large; an effect the other way counts as inactive or inconclusive.

Assays:
[1] = target: Alpha-galactosidase (Coffea arabica) (UniProt Q42656); experiment: Counterscreen for Glucocerebrosidase Inhibitors: qHTS Assay for Coffee Bean alpha-Galactosidase at pH 4.5 (AID 957); also: series mostly up to about 77 µM
Outline: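 Quantitative HTS of compounds (0.7 nM to 77 uM) against coffee bean alpha-galactosidase at pH 4.5, measuring 4-methylumbelliferone fluorescence released from 80 uM substrate.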

[2] = target: Pyruvate kinase PKM (Homo sapiens) (UniProt P14618); experiment: qHTS Assay for Activators of Human Muscle Pyruvate Kinase (AID 954; active = well fitted curve in the direction sought with a large enough effect, not every such curve was filed as active)
Outline: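 Compound pinned into substrate mix (0.5 mM PEP, 0.1 mM ADP), then 0.1 nM PKM2 added; 1 h, RT. Stop/detection luciferase reagent added, luminescence read. Normalized to no-inhibition and no-enzyme or reference-inhibitor controls.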

[3] = MultiTox-Fluor Cytotoxicity Assay - LYMP1-002 - Live Cells (AID 955); also: potency is read from the fitted curve at half-maximal effect
Outline: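 In this qHTS viability format, lymphoblastoid cells (LYMP1-002, human) received compound for 16 hr at 37 C. Fluorogenic GF-AFC cleavage by viable cells was detected at 405/510 nm after 1 h at room temperature.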

[4] = MultiTox-Fluor Cytotoxicity Assay - LYMP1-003 - Dead Cells (AID 961); also: nearly all actives have a fitted effect of over 70% in size; also: potency is read from the fitted curve at half-maximal effect
Outline: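 LYMP1-003 human lymphoblastoid cells (2500/well) exposed to compound 16 h at 37 C in complete medium; dead-cell protease read with bis-AAF-R110 fluorescence (Ex/Em 485/520) after 60 min at room temperature. Normalized to DMSO and 15 uM tetraoctylammonium bromide; AC50 from Hill fit.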

[5] = MultiTox-Fluor Cytotoxicity Assay - LYMP1-003 - Live Cells (AID 962); also: potency is read from the fitted curve at half-maximal effect
Outline: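 Human lymphoblastoid line LYMP1-003 in complete culture medium, treated 16 hr with titrated compounds. Viable cells quantified via cell-permeant GF-AFC substrate fluorescence; AC50 derived by Hill fitting.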

[6] = Cell Viability - LYMP1-003 - Assay at 24 hr (AID 963); also: potency is read from the fitted curve at half-maximal effect
Outline: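 The lymphoblastoid line was treated with titrated compounds for 24 hours, and viable cell number estimated from luciferase-based ATP luminescence.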

[7] = Cell Viability - LYMP1-003 - Assay at 40 hr (AID 964); also: nearly all actives have a fitted effect of over 60% in size; also: potency is read from the fitted curve at half-maximal effect
Outline: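 Acute toxicity is scored as a concentration-dependent loss of intracellular ATP in LYMP1-003 cells (2500/well, complete medium) after 40 hr at 37 C, measured by CellTiter-Glo luminescence; AC50 values derive from standard Hill modelling.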

[8] = Cell Viability - LYMP2-003 (AID 965);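 also: cells exposed to compounds for 24 h before reading; nearly all actives have a fitted effect of over 50% in size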; also: potency is read from the fitted curve at half-maximal effect
Outline: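 Seed 2500 lymphoblastoid cells/well; incubate 5 hr, 37 C; add compounds; incubate 24 hr, 37 C; add CellTiter-Glo, 30 min RT; read luminescence. AC50 from Hill fit.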

[9] = Cell Viability - LYMP2-009 (AID 968);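 also: cells exposed to compound for 24 h at 37 °C; nearly all actives have a fitted effect of over 55% in size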; also: potency is read from the fitted curve at half-maximal effect
[10] = Cell Viability - LYMP2-011 (AID 969); also: nearly all actives have a fitted effect of over 60% in size; also: potency is read from the fitted curve at half-maximal effect
Outline: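 Cells seeded at 2500 per well rest 5 hr before compound addition, then incubate 24 hr at 37 C. CellTiter-Glo reagent is added for 30 min at room temperature before luminescence detection.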

[11] = Cell Viability - LYMP2-013 (AID 970);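 also: cells exposed to compound for 24 h at 37 °C; nearly all actives have a fitted effect of over 55% in size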; also: potency is read from the fitted curve at half-maximal effect
Outline: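 In complete culture medium, human lymphoblastoid cells were dosed for 24 hr at 37 C, with tetraoctylammonium bromide (6.4pM to 92 uM) as positive control. Viability reflects luciferase-based ATP signal; AC50 derived from concentration-response curves.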

[12] = Cell Viability - LYMP2-015 (AID 971); also: nearly all actives have a fitted effect of over 55% in size; also: potency is read from the fitted curve at half-maximal effect
Outline: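 AC50 values reflect Hill-model fits of ATP-based luminescence (CellTiter-Glo) from a human lymphoblastoid line, 2500 cells/well, treated 24 hr at 37 C.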

[13] = Cell Viability - LYMP2-017 (AID 972);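 also: cells exposed to compound for 24 hours at 37 °C; nearly all actives have a fitted effect of over 55% in size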; also: potency is read from the fitted curve at half-maximal effect
Outline: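 In this qHTS format, lymphoblastoid cells in complete medium receive test compound for a day at 37 C before ATP content is quantified by luciferase luminescence. Reported AC50 figures come from standard Hill-equation curve fitting.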

[14] = Cell Viability - LYMP2-019 (AID 973); also: potency is read from the fitted curve at half-maximal effect
Outline: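 AC50 values come from Hill-equation modelling of qHTS concentration-response curves, where viability is measured as luciferase-based ATP luminescence in the lymphoblastoid line after 24 hr compound exposure in complete culture medium.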

[15] = Cell Viability - LYMP2-021 (AID 974); also: potency is read from the fitted curve at half-maximal effect
Outline: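 In qHTS format, compounds are tested against 2500 lymphoblastoid cells per well for 24 h; viable cell number is inferred from ATP-driven luciferase light, and Hill-equation fitting yields AC50 values.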

[16] = Cell Viability - LYMP2-023 (AID 975); also: potency is read from the fitted curve at half-maximal effect
Outline: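 In this qHTS, ATP-based luciferase luminescence (CellTiter-Glo) is quantified in human lymphoblastoid cells after 24 hr compound treatment at 37 C; tetraoctylammonium bromide serves as positive control. Concentration-response curves are Hill-fitted to give AC50.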

[17] = Cell Viability - LYMP2-025 (AID 976);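 also: cells exposed to compound for 24 h at 37 °C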; also: potency is read from the fitted curve at half-maximal effect
Outline: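 Luminescent ATP readout after 24 hr treatment of a human lymphoblastoid line (LYMP2-025, 2500 cells/well, 37 C). Reagent developed 30 min at room temperature; AC50 fitted with the Hill equation.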

[18] = MultiTox-Fluor Cytotoxicity Assay - LYMP1-002 - Dead Cells (AID 960); also: nearly all actives have a fitted effect of over 60% in size
Outline: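 Concentration-dependent increases in membrane-leaked protease activity are quantified in LYMP1-002 cells after 16 hr treatment; values are normalized against DMSO and tetraoctylammonium bromide (15 uM) controls and AC50 derived by Hill modeling.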

[19] = Cell Viability - LYMP2-005 (AID 967);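 also: cells exposed to compound for 24 h at 37 °C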; also: potency is read from the fitted curve at half-maximal effect
Outline: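 Acute cytotoxicity is scored as a concentration-dependent drop in intracellular ATP in human lymphoblastoid LYMP2-005 cells after 24 h compound treatment. ATP is quantified by luciferase luminescence, and AC50 is derived by Hill-equation modelling.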

[20] = Cell Viability - LYMP2-004 (AID 966); also: nearly all actives have a fitted effect of over 65% in size; also: potency is read from the fitted curve at half-maximal effect
Outline: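 Viable-cell number estimated from ATP luminescence (CellTiter-Glo) in 2500 human lymphoblastoid cells/well after 24 hr at 37 C with compound. AC50 fitted to the standard Hill equation.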

Measured: Potency

Pyruvate kinase PKM (Homo sapiens), sequence (P14618 whole entry, looked up): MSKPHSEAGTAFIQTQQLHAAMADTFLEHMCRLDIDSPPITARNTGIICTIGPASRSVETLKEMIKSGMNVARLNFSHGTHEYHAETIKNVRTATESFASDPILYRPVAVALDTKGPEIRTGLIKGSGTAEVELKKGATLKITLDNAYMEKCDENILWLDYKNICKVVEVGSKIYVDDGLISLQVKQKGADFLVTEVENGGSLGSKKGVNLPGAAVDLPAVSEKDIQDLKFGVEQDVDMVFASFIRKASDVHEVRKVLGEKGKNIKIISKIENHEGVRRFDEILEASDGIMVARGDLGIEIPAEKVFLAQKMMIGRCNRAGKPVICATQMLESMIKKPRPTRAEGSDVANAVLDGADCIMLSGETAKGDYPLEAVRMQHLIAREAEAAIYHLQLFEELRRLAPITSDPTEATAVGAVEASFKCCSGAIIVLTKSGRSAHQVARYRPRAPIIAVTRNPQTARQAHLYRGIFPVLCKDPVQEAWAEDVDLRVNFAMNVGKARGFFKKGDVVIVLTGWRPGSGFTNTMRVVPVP
Alpha-galactosidase (Coffea arabica), sequence (Q42656 whole entry, looked up): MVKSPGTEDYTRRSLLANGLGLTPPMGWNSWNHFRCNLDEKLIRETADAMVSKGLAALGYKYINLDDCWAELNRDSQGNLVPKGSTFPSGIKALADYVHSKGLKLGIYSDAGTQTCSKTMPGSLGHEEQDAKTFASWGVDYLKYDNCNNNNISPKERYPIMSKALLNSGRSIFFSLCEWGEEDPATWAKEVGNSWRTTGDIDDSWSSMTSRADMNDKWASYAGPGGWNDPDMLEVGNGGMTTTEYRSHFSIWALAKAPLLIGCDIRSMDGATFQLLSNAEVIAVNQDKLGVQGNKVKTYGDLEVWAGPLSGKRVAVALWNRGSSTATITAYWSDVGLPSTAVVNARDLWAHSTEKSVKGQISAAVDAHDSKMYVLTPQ

Nc1ccn([C@H]2CC[C@@H](CO)O2)c(=O)n1
inactive: [1]

c1ccc2nc(N3CCNCC3)ccc2c1
inactive: [2] | [1]

COc1nc(C)nc(Cl)c1NC1=NCCN1
inactive: [1]

CCCCCCCCCCCC[N+](C)(C)CCOc1ccccc1
active: [3] 10 µM | [4] 12.6 µM | [5] 31.6 µM | [6] 12.6 µM | [7] 31.6 µM | [8] 50.1 µM | [9] 31.6 µM | [10] 39.8 µM | [11] 31.6 µM | [12] 31.6 µM | [13] 39.8 µM | [14] 39.8 µM | [15] 39.8 µM | [16] 50.1 µM | [17] 50.1 µM

OC(CN1CCC(Cc2ccc(F)cc2)CC1)c1ccc(Cl)cc1 (configuration not stated)
inactive: [1]

CCCCNc1cc(C(=O)O)cc(S(N)(=O)=O)c1Oc1ccccc1
inactive: [1]

COc1ccc(C(=O)N2CCCC2=O)cc1
inactive: [2]

CCCCNc1c(C(=O)OCC)c(C)nc2c1cnn2CC
inactive: [1]

Cc1cc(C(C)(C)C)cc(C)c1CC1=NCCN1
inactive: [1]

CCCCCCCCC(=O)NCc1ccc(O)c(OC)c1
inactive: [2]

COP(=O)(OC)OC=C(Cl)Cl
6.31 µM (active) and inactive: [7]
not listed: [1] | [2] | [4] | [20]
inactive: all other assays above

CN(C)C(=S)SSC(=S)N(C)C
active: [3] 10 µM | [4] 12.6 µM | [5] 50.1 µM | [6] 15.8 µM | [8] 0.251 µM | [20] 0.251 µM | [19] 0.501 µM | [9] 0.199 µM | [10] 0.316 µM | [11] 0.398 µM | [12] 0.251 µM | [13] 0.199 µM | [14] 0.199 µM | [15] 0.501 µM | [16] 0.316 µM | [17] 0.251 µM

CCCCC1C(=O)N(c2ccccc2)N(c2ccccc2)C1=O
inactive: [1]

NC(=O)CN1CCCC1=O
inactive: [2]

NCCc1cnc[nH]1
inactive: [1]

NC(=O)CC[C@@H](N)C(=O)O
inactive: [1]

CNC(=O)Oc1cccc2ccccc12
not listed: [1] | [2] | [7]
inactive: all other assays above

O=C1CC2(CCCC2)CC(=O)N1CCCCN1CCN(c2ncccn2)CC1
inactive: [1]

C[C@H](N)[C@H](O)c1ccc(O)c(O)c1
inactive: [2]

C[C@@H]1C[C@@H]([C@H](O)CC2CC(=O)NC(=O)C2)C(=O)[C@@H](C)C1
active: [11] 2 µM | [12] 2 µM and 1 µM | [13] 1.58 µM
50.1 µM (active) and inactive: [4]
inactive: [3] | [6]
2 µM (active) and inactive: [7]

O=C(O)c1nn(Cc2ccc(Cl)cc2Cl)c2ccccc12
inactive: [2] | [1]

Oc1ccc(O)cc1
inactive: [1]

Cc1nc2sccn2c(=O)c1CCN1CCC(=C(c2ccc(F)cc2)c2ccc(F)cc2)CC1
inactive: [1]

Oc1c(Br)cc(Br)cc1Br
not listed: [1] | [2]
inactive: all other assays above

COC(=O)C1=CCCN(C)C1
inactive: [2]

Clc1ccc(Cn2c(CN3CCCC3)nc3ccccc32)cc1
inactive: [1]

C=Cc1c(C)c2cc3[nH]c(cc4nc(cc5nc(cc1[nH]2)C(C)=C5CCC(=O)O)C(CCC(=O)O)=C4C)c(C)c3C=C
inactive: [1]

CN1[C@@H]2CC[C@H]1CC(OC(=O)c1cc(Cl)cc(Cl)c1)C2 (some centres not stated)
inactive: [2] | [1]

Cc1ccc(N(CC2=NCCN2)c2cccc(O)c2)cc1
inactive: [1]

CC1(C)[C@@H]2CC[C@@]1(C)C(=O)C2
inactive: [18]

CC[n+]1c(-c2ccccc2)c2cc(N)ccc2c2ccc(N)cc21
active: [5] 12.6 µM | [6] 15.8 µM | [8] 31.6 µM | [19] 6.31 µM | [9] 15.8 µM | [10] 12.6 µM | [11] 15.8 µM | [12] 15.8 µM | [13] 15.8 µM | [14] 12.6 µM | [15] 20 µM | [16] 15.8 µM | [17] 15.8 µM

Oc1ccc(Cl)cc1Sc1cc(Cl)ccc1O
active: [9] 39.8 µM | [14] 39.8 µM | [15] 39.8 µM
